Test results from the supplement of paper PMC10849652.
About 7,900 targets were measured; listed, in parts, are those with a hit and a random draw of the rest. About 0.6% of all pairs of compound and target were hits. A number with no mark means an inactive call.

Assays:
Assay in all cases: log2 fold change, soluble protein after heating vs DMSO (PISA); higher = thermal stabilisation; K562 cells, 10 uM, 30 min; active = over 0.2 and 3.5 SD of the protein, either way, in both replicates (recomputed)
[1] = compound: NC(=O)Nc1cc(-c2cccc(F)c2)sc1C(=O)N[C@H]1CCCNC1
Summary of the method: (§1)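 Soluble protein was quantified by TMTpro 16plex LC-MS/MS after channel sums were equalised. It was obtained as the supernatant after 21,000xg for 90 min from pooled aliquots of K562 cells (2×10^6 cells/mL, 10 μM compound, 30 min) heated for 3 min across 48°C-58°C and extracted in PBS with 0.5% NP-40 at 4°C. Thermal stability values are relative to control samples and come from duplicates. They are given as log2 fold changes.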

[2] = compound: NC(=O)c1cnc(N[C@@H]2CCCC[C@@H]2N)nc1Nc1cccc(-n2nccn2)c1
Summary of the method: as §1

[3] = compound: NC1(c2ccc(-c3nc4ccn5c(=O)[nH]nc5c4cc3-c3ccccc3)cc2)CCC1
Summary of the method: as §1

[4] = compound: NCC(=O)Nc1ccc(-n2nc(C(F)(F)F)cc2-c2ccc3c(ccc4ccccc43)c2)cc1
Summary of the method: as §1

[5] = compound: Nc1ccccc1NC(=O)c1ccc(CNC(=O)OCc2cccnc2)cc1 [entinostat]
Summary of the method: as §1

[6] = compound: O=C(CCCCCCC(=O)Nc1ccccc1)NO [vorinostat]
Summary of the method: as §1

[7] = compound: O=C(CCCCCCNC(=O)c1cnc(N(c2ccccc2)c2ccccc2Cl)nc1)NO [citarinostat]
Summary of the method: as §1

[8] = compound: O=C(O)c1ccc2c(c1)nc(Nc1cccc(Cl)c1)c1ccncc12 [silmitasertib]
Summary of the method: as §1

[9] = compound: O=C1NC(=O)C(c2cnc3ccccn23)=C1c1cn2c3c(cc(F)cc13)CN(C(=O)N1CCCCC1)CC2
Summary of the method: as §1

[10] = compound: c1cc(OCCN2CCCCC2)cc(-c2n[nH]c3ccc(-c4nnc[nH]4)cc23)c1
Summary of the method: as §1

UniProt P17544, sequence (P17544 whole entry, looked up): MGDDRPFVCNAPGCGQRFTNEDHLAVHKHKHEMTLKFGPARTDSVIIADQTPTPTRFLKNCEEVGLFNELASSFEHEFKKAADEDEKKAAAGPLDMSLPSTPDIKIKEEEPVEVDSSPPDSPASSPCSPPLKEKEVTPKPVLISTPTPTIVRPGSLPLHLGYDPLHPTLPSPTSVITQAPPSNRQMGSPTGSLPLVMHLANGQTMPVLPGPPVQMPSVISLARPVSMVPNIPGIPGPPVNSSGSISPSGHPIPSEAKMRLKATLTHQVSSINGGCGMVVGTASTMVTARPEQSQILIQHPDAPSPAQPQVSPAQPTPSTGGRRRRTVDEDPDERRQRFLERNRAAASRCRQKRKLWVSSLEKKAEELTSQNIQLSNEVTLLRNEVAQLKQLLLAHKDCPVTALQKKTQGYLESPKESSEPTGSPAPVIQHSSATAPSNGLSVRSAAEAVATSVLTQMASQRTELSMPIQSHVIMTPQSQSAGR
UniProt Q9HC16, sequence (Q9HC16 whole entry, looked up): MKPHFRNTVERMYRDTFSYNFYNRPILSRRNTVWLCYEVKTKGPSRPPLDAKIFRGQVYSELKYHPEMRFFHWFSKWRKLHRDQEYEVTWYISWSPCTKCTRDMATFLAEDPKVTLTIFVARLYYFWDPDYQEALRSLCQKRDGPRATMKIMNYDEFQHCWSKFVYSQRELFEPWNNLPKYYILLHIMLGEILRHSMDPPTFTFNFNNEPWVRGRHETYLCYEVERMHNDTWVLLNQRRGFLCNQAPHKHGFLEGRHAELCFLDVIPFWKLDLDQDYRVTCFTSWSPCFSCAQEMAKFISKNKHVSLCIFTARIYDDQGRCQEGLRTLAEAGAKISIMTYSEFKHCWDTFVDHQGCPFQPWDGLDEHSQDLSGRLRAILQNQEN
UniProt P11117, sequence (P11117 whole entry, looked up): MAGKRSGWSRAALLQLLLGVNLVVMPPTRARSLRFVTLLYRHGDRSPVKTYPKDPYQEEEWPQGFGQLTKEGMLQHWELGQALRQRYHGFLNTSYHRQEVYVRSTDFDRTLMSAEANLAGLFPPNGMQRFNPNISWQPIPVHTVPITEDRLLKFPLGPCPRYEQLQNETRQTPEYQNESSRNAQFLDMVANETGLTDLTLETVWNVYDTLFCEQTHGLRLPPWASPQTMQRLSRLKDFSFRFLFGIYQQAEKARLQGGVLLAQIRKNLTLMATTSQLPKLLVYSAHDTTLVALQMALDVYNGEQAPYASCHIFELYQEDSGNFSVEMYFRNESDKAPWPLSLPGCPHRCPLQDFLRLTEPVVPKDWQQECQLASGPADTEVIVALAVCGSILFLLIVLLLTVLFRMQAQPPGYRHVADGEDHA
UniProt Q66PJ3, sequence (Q66PJ3 whole entry, looked up): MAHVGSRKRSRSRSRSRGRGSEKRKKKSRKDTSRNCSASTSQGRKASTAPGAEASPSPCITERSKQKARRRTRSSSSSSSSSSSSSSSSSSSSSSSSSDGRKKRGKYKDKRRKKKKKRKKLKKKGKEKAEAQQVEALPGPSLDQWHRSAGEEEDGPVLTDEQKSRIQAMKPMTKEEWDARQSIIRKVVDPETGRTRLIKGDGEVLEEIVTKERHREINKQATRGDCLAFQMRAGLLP
UniProt Q5T9A4, sequence (Q5T9A4 whole entry, looked up): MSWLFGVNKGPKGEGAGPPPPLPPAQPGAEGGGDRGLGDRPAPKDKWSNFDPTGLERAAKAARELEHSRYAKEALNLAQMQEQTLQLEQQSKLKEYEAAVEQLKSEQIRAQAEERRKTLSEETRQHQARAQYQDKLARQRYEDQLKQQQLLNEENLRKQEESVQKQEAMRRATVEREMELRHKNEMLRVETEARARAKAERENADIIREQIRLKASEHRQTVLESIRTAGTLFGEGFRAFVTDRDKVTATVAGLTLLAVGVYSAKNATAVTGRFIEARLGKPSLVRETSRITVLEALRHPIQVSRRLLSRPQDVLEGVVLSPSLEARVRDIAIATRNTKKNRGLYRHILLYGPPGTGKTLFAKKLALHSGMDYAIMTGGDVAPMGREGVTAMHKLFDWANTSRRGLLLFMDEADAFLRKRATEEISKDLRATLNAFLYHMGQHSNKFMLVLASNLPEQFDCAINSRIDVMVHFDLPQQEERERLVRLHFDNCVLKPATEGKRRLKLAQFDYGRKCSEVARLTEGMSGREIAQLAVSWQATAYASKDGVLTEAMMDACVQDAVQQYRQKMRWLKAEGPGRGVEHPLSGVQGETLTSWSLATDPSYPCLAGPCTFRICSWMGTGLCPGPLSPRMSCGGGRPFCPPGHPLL
UniProt Q9H0E9, sequence (Q9H0E9 whole entry, looked up): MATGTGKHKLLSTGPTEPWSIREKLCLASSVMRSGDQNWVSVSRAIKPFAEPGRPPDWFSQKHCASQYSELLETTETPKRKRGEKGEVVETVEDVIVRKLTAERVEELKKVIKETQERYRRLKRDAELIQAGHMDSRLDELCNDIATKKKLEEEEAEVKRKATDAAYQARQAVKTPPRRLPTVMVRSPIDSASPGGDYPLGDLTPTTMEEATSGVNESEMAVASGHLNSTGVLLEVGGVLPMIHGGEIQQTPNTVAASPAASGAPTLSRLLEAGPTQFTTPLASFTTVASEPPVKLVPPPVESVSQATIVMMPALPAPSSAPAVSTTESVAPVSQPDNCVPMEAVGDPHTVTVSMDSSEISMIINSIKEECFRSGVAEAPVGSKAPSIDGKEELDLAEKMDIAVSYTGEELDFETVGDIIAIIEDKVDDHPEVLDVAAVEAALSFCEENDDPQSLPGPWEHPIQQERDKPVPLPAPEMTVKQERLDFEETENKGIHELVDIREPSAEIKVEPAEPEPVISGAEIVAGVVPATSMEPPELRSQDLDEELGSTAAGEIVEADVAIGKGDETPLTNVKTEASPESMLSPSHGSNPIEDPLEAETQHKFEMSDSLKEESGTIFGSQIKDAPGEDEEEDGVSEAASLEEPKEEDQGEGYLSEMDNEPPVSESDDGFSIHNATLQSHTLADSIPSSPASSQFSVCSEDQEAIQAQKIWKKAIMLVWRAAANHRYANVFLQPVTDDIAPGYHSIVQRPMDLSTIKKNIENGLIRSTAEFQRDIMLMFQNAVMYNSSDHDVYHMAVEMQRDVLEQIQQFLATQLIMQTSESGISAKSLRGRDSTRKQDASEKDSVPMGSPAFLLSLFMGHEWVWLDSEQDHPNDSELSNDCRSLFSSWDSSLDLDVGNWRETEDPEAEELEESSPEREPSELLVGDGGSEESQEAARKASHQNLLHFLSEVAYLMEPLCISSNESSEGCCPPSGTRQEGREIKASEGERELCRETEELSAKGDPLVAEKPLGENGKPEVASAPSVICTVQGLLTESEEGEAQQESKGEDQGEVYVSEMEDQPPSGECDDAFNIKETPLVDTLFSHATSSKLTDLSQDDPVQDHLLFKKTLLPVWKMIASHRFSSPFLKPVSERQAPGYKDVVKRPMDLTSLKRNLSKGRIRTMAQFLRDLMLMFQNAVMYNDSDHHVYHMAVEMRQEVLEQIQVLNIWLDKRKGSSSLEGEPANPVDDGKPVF
UniProt Q96G97, sequence (Q96G97 whole entry, looked up): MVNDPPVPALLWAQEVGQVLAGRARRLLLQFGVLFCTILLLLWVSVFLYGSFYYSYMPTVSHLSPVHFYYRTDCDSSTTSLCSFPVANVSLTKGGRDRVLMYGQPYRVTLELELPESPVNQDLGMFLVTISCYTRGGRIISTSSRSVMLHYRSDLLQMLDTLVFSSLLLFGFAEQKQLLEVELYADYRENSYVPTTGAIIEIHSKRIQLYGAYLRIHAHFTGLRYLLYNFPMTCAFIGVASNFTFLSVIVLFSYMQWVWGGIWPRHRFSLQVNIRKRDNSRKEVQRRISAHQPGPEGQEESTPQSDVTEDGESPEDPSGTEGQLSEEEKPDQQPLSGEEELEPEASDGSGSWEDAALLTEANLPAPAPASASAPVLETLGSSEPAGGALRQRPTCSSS
UniProt Q04771, sequence (Q04771 whole entry, looked up): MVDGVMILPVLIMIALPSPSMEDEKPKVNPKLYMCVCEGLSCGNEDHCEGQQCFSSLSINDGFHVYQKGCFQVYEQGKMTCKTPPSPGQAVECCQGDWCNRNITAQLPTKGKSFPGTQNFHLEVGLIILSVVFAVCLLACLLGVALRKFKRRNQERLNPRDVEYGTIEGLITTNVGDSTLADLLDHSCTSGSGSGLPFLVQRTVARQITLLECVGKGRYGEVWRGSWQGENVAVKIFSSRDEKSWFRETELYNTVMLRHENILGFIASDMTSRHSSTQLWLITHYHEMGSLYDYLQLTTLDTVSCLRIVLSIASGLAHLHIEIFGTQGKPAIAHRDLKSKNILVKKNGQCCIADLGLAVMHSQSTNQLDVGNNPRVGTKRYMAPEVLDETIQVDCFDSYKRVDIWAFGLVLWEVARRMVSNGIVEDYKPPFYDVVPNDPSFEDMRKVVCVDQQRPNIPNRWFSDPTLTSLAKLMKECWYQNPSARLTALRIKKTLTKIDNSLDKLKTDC
UniProt Q9Y587, sequence (Q9Y587 whole entry, looked up): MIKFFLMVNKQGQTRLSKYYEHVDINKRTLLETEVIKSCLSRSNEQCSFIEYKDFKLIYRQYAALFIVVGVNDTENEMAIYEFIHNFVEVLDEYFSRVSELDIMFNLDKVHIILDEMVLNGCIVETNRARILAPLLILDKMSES
UniProt Q9BTE6, sequence (Q9BTE6 whole entry, looked up): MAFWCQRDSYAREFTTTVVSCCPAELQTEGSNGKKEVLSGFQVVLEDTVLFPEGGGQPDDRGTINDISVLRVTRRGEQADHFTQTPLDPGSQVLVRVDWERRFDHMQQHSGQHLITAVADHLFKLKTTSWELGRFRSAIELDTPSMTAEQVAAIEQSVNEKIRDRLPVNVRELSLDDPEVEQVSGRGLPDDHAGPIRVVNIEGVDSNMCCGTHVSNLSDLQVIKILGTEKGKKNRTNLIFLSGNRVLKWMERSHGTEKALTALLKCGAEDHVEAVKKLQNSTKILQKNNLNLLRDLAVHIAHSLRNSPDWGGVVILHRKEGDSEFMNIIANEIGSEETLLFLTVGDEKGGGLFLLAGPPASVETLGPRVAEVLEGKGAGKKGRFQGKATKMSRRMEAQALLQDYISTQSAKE

Target | log2 fold change [1] | log2 fold change [2] | log2 fold change [3] | log2 fold change [4] | log2 fold change [5] | log2 fold change [6] | log2 fold change [7] | log2 fold change [8] | log2 fold change [9] | log2 fold change [10]
ATAD3B (UniProt Q5T9A4) | 0.017 | -0.029 | -0.089 | -0.088 | 0.013 | 0.108 | -0.016 | 0.005 | 0.248 | -0.104
ATF7 isoform 6 (UniProt P17544) | -0.113 | 0.138 | -0.123 | 0.268 | -0.045 |  |  | 0.067 | -0.044 | 
ACVR1 (UniProt Q04771) | 0.044 | 0.074 | 0 | 0.089 | 0.137 | -0.255 | 0.07 | 0.046 | -0.069 | 0.027
ACOX3 (UniProt O15254) | -0.084 | 0.004 | -0.09 | 0.16 | 0.071 |  | 0.287 | -0.302 | -0.022 | -0.016
ARL6IP4 (UniProt Q66PJ3) | -0.035 | 0.221 | 0.025 | 0.013 | -0.04 | -0.011 | 0.04 | -0.017 | -0.007 | -0.017
ACP2 (UniProt P11117) | -0.014 | 0.002 | -0.124 | 0.018 | -0.01 | -0.003 | 0.05 | 0.069 | -0.052 | -0.102
BRD3 (UniProt Q15059) | 0.008 | -0.026 | 0.017 | 0.119 | -0.123 | -0.663 (active) | -0.567 (active) | 0.061 |  | -0.002
ATIC (UniProt P31939) | -0.023 | 0.001 | 0.03 | -0.009 | -0.019 | -0.026 | 0.01 | -0.059 | -0.066 | 0.013
APOBEC3G (UniProt Q9HC16) | 0.046 | 0.149 | 0.061 | -0.027 | 0.026 |  | 0.125 | 0.116 | 0.202 | -0.013
AP4S1 (UniProt Q9Y587) | -0.014 | 0.039 | -0.11 | 0.019 | 0.062 |  | 0.054 | -0.005 | -0.092 | 0.015
ACSL5 isoform 3 (UniProt Q9ULC5) | -0.007 | -0.066 | -0.042 | -0.184 | 0.081 | 0.005 | -0.035 | 0.002 | -0.103 | -0.052
ARHGAP4 isoform 2 (UniProt P98171) | 0.197 | -0.079 | 0.021 | -0.036 | 0.081 |  | 0.047 | -0.043 |  | -0.097
ATP13A3 (UniProt Q9H7F0) | -0.072 | 0.027 | -0.082 | 0.039 | 0.026 | -0.026 | -0.033 | 0.048 | 0.02 | -0.099
AARSD1 (UniProt Q9BTE6) |  | -0.066 | -0.048 |  |  |  | 0.144 | 0.137 |  | 0.066
BRD2 isoform 2 (UniProt P25440) | -0.01 | -0.209 |  | -0.112 | -0.159 | -0.214 |  |  |  | 
BRD8 isoform 2 (UniProt Q9H0E9) | -0.016 | -0.205 |  | -0.13 | 0.039 | -0.092 | -0.019 |  | 0.102 | -0.09
BSCL2 isoform 4 (UniProt Q96G97) |  | -0.197 | -0.013 | 0.007 |  | 0.074 |  | 0.172 | 0.033 | 
